According to PubChem BioAssay (NCI):
Several values for one entry are separate records, joined by “and”; a condition that tells them apart may be missing. Identical values can stand only once. About 79,000 compounds went through this panel and 15% of them were active in at least one assay; those are over-represented in the sample as a whole. Unmarked numbers belong to inactive results. Activity calls are given as the source filed them. Rule as the data show it: active = growth inhibition above about 70%; inactive = the rest.

What was measured:
[1] = NCI Yeast Anticancer Drug Screen. Data for the rad50 strain (AID 155);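 also: 0% = growth of vehicle-only cultures of the same strain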; conditions: S. cerevisiae rad50 strain growth inhibition, hits give high values; at 50.0 µM unless noted
How it was run: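 Yeast carrying a defined DNA repair defect were exposed to test compounds, and growth was compared with vehicle-treated controls to give percent inhibition.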

[2] = NCI Yeast Anticancer Drug Screen. Data for the mec2-1 strain (AID 157); conditions: S. cerevisiae mec2-1 strain, hits give high values; at 50.0 µM unless noted
How it was run: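 Growth inhibition is read against vehicle-treated controls after compound exposure of the mec2-1 yeast strain, which is defective in DNA damage repair or cell cycle control.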

[3] = NCI Yeast Anticancer Drug Screen. Data for the sgs1 mgt1 strain (AID 161);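 also: 0% = growth of cultures given vehicle only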; conditions: S. cerevisiae sgs1 mgt1 strain, hits give high values; at 50.0 µM unless noted
How it was run: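 Compounds are added to genetically altered yeast, and growth is compared with cultures given vehicle alone to give percent inhibition.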

[4] = NCI Yeast Anticancer Drug Screen. Data for the cln2 rad14 strain (AID 165);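 also: 0% = growth equal to vehicle treated cultures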; conditions: S. cerevisiae cln2 rad14 strain, hits give high values; at 50.0 µM unless noted
How it was run: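 Growth inhibition, relative to vehicle-treated controls, is the read-out. The test organism is a yeast strain with defined genetic alterations, cln2 rad14.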

[5] = NCI Yeast Anticancer Drug Screen. Data for the bub3 strain (AID 167); conditions: S. cerevisiae bub3 mutant strain, hits give high values; at 50.0 µM unless noted
How it was run: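 Compounds were applied to a genetically altered yeast strain carrying a cell-cycle control defect. Growth inhibition was scored against vehicle-treated controls.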

[6] = NCI Yeast Anticancer Drug Screen. Data for the mlh1 rad18 strain (AID 175); conditions: S. cerevisiae mlh1 rad18 strain growth inhibition, hits give high values; at 50.0 µM unless noted
How it was run: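 Cells of a genetically altered yeast strain, deficient in DNA damage repair, were treated with compound. Their growth was then compared with that of vehicle-treated cultures to give inhibition.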

Row | SMILES | growth inhibition [1] | growth inhibition [2] | growth inhibition [3] | growth inhibition [4] | growth inhibition [5] | growth inhibition [6]
1 | Nc1ccccc1[N+](=O)[O-] | -14.4% | -3.45% | -14.7% | -15.7% | 1.5% | -1.55%
2 | CC(Br)CCCBr (stereo unspecified) | -19.1% | -5.65% | -21.1% | -22.4% | -4.5% | -13.8%
3 | CCN(CC)CCNC(=O)c1cc(N2CCOCC2)ccn1 | 23.3% | 11.7% | 18.5% | 1.05% | 30.6% | 45.5%
4 | CCN1C(=O)C(=O)C(c2ccccc2)(c2ccccc2)C1=O | -6.3% | -3.65% | -4.65% | -21.6% | 2.9% | 46.9%
5 | CN(C)C(=NN=C(N(C)C)N(C)C)N(C)C | 12.2% | -4.2% | 0.05% | -39% | -5.85% | 1.5%
6 | C#CC(O)C1OC(C)(C)OC1C1COC(C)(C)O1 (stereo unspecified) | 4.15% | 6.5% | 13.2% | -4.4% | -3.6% | -5.65%
7 | Cc1nc(-c2ccc(Cl)cc2)cn2c1nc1ccccc12 | -5.5% | -0.1% | 8.2% | -15.1% | 47.5% | -10.3%
8 | CNc1ccc(C=C2C=CC=C2)cc1 | 41.2% | 1.7% | 48.7% | 5.2% | 7.4% | 55.7%
9 | O=c1cc(-c2ccccc2)[nH]c2c(F)ccc(F)c12 | -27.4% | -46.5% | -34.5% | 11.3% | -34.9% | -18.9%
10 | NCCSS(=O)(=O)O | 3.25% | 4.45% | -17.7% | -41.5% | 0.45% | -24.9%
11 | Cc1c2ccccc2nc(CS(C)(=O)=O)[n+]1[O-] | -16.9% | -1.8% | -4.75% | -51.6% | -16.7% | -5.5%
12 | O=C(NC(=O)c1ccccc1)Oc1cccc2ccccc12 | 18.3% | -0.1% | 20.1% | 7.85% | 10.7% | 22.8%
13 | CCCCCCC(C)OB(OC(C)CCCCCC)OC(C)CCCCCC (stereo unspecified) | -27.6% | -49% | -0.8% | 13.8% | -41.4% | -0.85%
14 | C=CC(=O)OCCN(CCCC)CCCC | -12.9% | -0.2% | -10.9% | -10.8% | 6.75% | 21.5%
15 | CCCCCC(=O)NNC(=O)CCCCC | 7.35% | 13.8% | 7.2% | -4.95% | -21.8% | 15.1%
16 | CC(C)(O)C(=O)O | -6% and -19% | 6.1% and -1.45% | -8.2% and -10.8% | 2.05% and -32.8% | 7.25% and -3.95% | 6.6% and -4.6%
17 | COc1ccc(C(=O)/C=C/N)c(OC)c1 | 17.3% | -25.4% | 5.45% | 20% | 9.35% | 10.9%
18 | CCCCCCCCC(O)C#CC(O)CCCCCCCC (stereo unspecified) | -18% | -20.9% | -5.6% | -12.9% | -12.6% | -8.85%
19 | CCCCCCCCCCCCCOc1ccc(S(=O)(=O)/N=C(\N)NC(N)=NCCCCCCCCCCCC)cc1 | 2.9% | 12.4% | -2.8% | -1.55% | -4.95% | 8.05%
20 | COc1cc(C=O)c(Cl)cc1OC(C)=O | 32.9% | 21.9% | 36.4% | 32.8% | -10.1% | 27.9%
21 | N#CC1(OC2CCCCO2)Cc2ccccc2C1 (stereo unspecified) | 16.8% | 2.45% | -13.3% | -48.9% | -5.45% | -1.15%

Row | SMILES | growth inhibition [1] | growth inhibition [2] | growth inhibition [3] | growth inhibition [4] | growth inhibition [5] | growth inhibition [6]
22 | c1ccc2c3c([nH]c2c1)CCCC3 | -1.6% | 1.2% | -10.2% | -31.4% | 11.5% | -1.25%
23 | FC1=C(F)C2(F)C3CCC(O3)C2(F)C(Br)=C1F (stereo unspecified) | -9.6% | -3.3% | 3.2% | -1.35% | -6.15% | 4.5%
24 | Cc1ccc(-c2ccc(C)cc2C(=O)O)c(C(=O)O)c1 | -21.8% | 1% | 4% | -28.1% | -2.5% | -15.3%
25 | CC(C)(C)CC(=O)NC1CCCCC1 | -6.55% | -5.8% | 12.2% | -23.1% | 3.4% | 13.7%
26 | C[N+](C)(CCCCCCCCCC[N+](C)(C)CC(=O)c1ccccc1)CC(=O)c1ccccc1 | 36.2% | -7.25% | 24.7% | -11.8% | 0.4% | 18.1%
27 | NNC(=O)c1nnn(CCc2ccccc2)c1C(=O)NN | -1.45% | 3.25% | -1.15% | 5.55% | -9.55% | -3.9%
28 | CCCCOP(=O)(Nc1ccc([N+](=O)[O-])cc1)OCCCC | 94.1% (active) | 86.3% (active) | 91.1% (active) | 74% (active) | 77.2% (active) | 87.5% (active)
29 | O=C1N=CN=C2C=CC(Cl)=C(I)C12 (stereo unspecified) | 0.85% | 16.1% | 19.5% | 5.35% | 29.9% | 4.15%
30 | Cl | -13.4% and -6.25% | -29.2% and 17.5% | -10.4% and 1.8% | -0.9% and 2.2% | -5.15% and -38% | -16% and -32.6%
31 | CC(=O)OCC(O)CS(=O)c1ccc(C)cc1 (stereo unspecified) | -6.25% | 2% | 0.4% | -30.6% | -16.1% | 4.2%
32 | CC1=CC(=O)CC(C)(C)C1 | 1.45% | 5.95% | -1.7% | 6.4% | 17.1% | 3.45%
33 | CC(C)NS(=O)(=O)OCC(O)(CC(Cl)(Cl)Cl)c1ccccc1 (stereo unspecified) | 23.8% | 4.2% | 16.9% | 21.9% | 11.7% | 38.7%
34 | NC(=O)C1(N2CCCC2)CCN(Cc2ccccc2)CC1 | -9.2% | -18.9% | -17.6% | -1.6% | -10.6% | -15.8%
35 | C/C(=C\CNc1nc(Cl)nc2nc[nH]c12)CO | -12.3% | -5.6% | -32.6% | 3.6% | -0.4% | -8.4%
36 | CCc1ccc2c(c1)C(O)(C#Cc1ccccc1)c1cc(CC)ccc1C2(O)C#Cc1ccccc1 (stereo unspecified) | 37.5% | 25.2% | 45.5% | 22.9% | -4.8% | 32.7%
37 | NC(=S)/N=C/C=C\c1ccccc1 | -10.6% | 2.3% | 5.25% | 0.35% | -13.8% | -7.7%
38 | O=c1n(-c2ccccc2)c(=O)n(-c2ccccc2)c(=O)n1-c1ccccc1 | -2.2% | -13.2% | -17.1% | 5% | 7.45% | -14.7%
39 | CCN(CC)C(=O)N(O)C1CCCCC1 | -35.4% | 2.2% | -14.9% | 8.05% | 4.75% | -7.2%
40 | Cc1cc(C)c2nccc(NCCCN(C)C)c2c1[N+](=O)[O-] | 5.65% | 5% | -1.8% | 5.35% | -10.8% | -78.5%
41 | C=CCN(N=O)C(=O)N(CCCCC(NC(C)=O)C(=O)NCc1ccccc1)Cc1ccccc1 (stereo unspecified) | -0.95% | -13.1% | -21.4% | -26.5% | -22.3% | -17.1%
